Only some compounds are listed: those with a hit (about 4% of all), similar ones and a draw of the others.
CF NFkB block: cystic fibrosis NF-kB activation inhibition; inhibition, % at 5 µM; AID 588850; 360,000 tested, 0.86% active; KKLEB NF-kB-GFP reporter, PAF-induced, GFP fluorescence overnight;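 active means at least 50% inhibition at 5 µM, scaled per plate between neutral and stimulator controls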;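 further: PAF is a Pseudomonas aeruginosa culture filtrate used as stimulus; plate controls were PAF-stimulated DMSO wells for no effect and unstimulated DMSO wells for full effect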
TWEAK-Fn14 inh: blocks TWEAK-Fn14 interaction in a reporter cell assay. TWEAK-stimulated Fn14 reporter cells, luciferase luminescence, 8 h. inhibition, % at 10 µM. 360,000 tested, 2% active; in the data active means inhibition above about 50%
TROY signal inh: blocks TROY-dependent signaling in reporter cells; 360,000 tested, 0.98% active; inhibition, % at 10 µM; Q293 LMP1-TROYcd NF-kB luciferase reporter, 4 h;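 active means compounds whose plate-normalised and pattern-corrected inhibition of the luciferase reporter signal at the single screening dose is 50% or more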
HIF-2a inh: HIF-2a inhibition; 786-0 RCC cells HIF-2a reporter, luciferase luminescence, overnight; 360,000 tested, 0.72% active; inhibition, % at 18.8 µM;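 active means inhibition of the luminescence signal of 40% or more relative to plate controls, in a single-dose primary screen at 18.75 µM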
Peg3 prom inh: inhibitors of Peg3 promoter. HeLa PEG-Prom luciferase reporter, luminescence, overnight. inhibition, % at 20 µM. 360,000 tested, 1.7% active. AID 588405;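 active means inhibition of at least 50% at 20 µM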
KKLEB cytotox: reduces viability of KKLEB cystic fibrosis airway cells; activity change (cytotoxicity), % at 5 µM; KKLEB CF airway cells viability, ATPlite luminescence, overnight; hits give low values; cells stimulated with P. aeruginosa culture filtrate; AID 602141; 360,000 tested, 0.36% active;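 active means corrected activity change at or below -50% at 5 µM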
Mdm2-MdmX confirm: confirmation of inhibitors of human Mdm2/MdmX interaction, set 2 | shares compounds with HIF-2a inh | SaOS-2 split-luciferase Mdm2/MdmX complementation, luminescence | inhibition, % at 8 µM | 740 tested, 99% active;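 active means mean inhibition of the luminescence signal across two replicates at or above 26 percent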
Target sequence (O15151 whole entry, looked up): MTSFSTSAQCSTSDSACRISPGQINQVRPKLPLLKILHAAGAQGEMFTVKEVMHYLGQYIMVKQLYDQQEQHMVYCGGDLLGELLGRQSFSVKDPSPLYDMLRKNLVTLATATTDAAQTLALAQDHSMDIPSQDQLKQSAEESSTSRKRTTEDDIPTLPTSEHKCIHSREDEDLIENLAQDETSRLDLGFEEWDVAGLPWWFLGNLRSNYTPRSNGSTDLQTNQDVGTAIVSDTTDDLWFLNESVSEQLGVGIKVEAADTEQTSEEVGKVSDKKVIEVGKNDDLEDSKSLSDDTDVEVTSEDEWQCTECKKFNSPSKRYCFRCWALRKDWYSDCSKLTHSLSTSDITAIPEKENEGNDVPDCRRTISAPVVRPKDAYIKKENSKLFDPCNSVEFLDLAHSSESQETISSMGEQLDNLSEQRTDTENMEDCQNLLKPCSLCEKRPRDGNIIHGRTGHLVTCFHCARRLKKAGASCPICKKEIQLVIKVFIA
Target sequence (Q00987 whole entry, looked up): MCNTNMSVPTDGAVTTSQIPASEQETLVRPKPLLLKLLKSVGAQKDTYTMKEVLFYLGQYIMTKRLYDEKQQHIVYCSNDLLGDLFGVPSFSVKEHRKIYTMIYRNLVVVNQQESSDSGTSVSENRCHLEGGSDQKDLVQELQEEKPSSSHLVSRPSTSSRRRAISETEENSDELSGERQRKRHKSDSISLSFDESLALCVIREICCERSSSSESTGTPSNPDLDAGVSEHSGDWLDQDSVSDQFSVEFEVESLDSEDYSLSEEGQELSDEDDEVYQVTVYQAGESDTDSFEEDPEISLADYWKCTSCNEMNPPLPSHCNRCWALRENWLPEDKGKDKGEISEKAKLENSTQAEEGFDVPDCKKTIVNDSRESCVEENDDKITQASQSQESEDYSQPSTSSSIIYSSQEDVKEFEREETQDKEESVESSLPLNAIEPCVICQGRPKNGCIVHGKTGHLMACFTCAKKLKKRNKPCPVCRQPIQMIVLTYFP
HIF-2a conf: confirmation of HIF-2a inhibitors; inhibition, % at 18.8 µM; 1,800 tested, 56% active; AID 651580; 786-0 RCC cells, HIF-2a luciferase reporter luminescence, overnight; shares compounds with HIF-2a inh;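 active means mean inhibition across four replicates of at least 40 percent at the single tested concentration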
HIF-1a counter: HIF-1a inhibition counter-screen for HIF-2a hits | MiaPaCa-2 HIF-1a luciferase reporter, desferoxamine, overnight | shares compounds with HIF-2a inh | AID 651589 | inhibition, % at 18.8 µM | 1,800 tested, 72% active;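 active means mean inhibition of the reporter signal across four replicates at the single tested dose of 50% or more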
* hit, by the source's call; i = inactive; x = not tested or not shown.

SMILES | CF NFkB block | TWEAK-Fn14 inh | TROY signal inh | HIF-2a inh | Peg3 prom inh | KKLEB cytotox | HIF-2a conf | HIF-1a counter | others
COc1ccc(C(C(=O)NC2CCCCC2)N(C(=O)CCl)c2ccc(OC)cc2)cc1 (stereo not given) | 71.6* | 64.3* | -7.8 | 30.3 | 101.0* | -81.0* | x | x | Mdm2-MdmX confirm=94.6*
CCC(C)N(C(=O)c1csnn1)C(C(=O)NC1CCCC1)c1ccccc1F (stereo not given) | 10.1 | -5.7 | 0.1 | -3.6 | 12.9 | -4.0 | x | x
Cc1ccc(NC(=O)c2ccc(Cl)c(N3C(=O)C=CC3=O)c2)cc1 | 28.0 | -13.4 | -54.2 | 49.4* | 101.2* | -1.0 | 24.7 | -34.0
CCOC(=O)Cn1cc(/C=C/[N+](=O)[O-])c2ccccc21 | -5.1 | 10.5 | 18.3 | 76.7* | 40.0 | -1.7 | 60.1* | 21.5
Cc1ccc(C(=O)N/C(=C\c2cccs2)C(=O)N2CCOCC2)cc1C | 17.0 | -5.2 | 7.8 | 3.5 | 6.6 | 0.4 | x | x
O=C1NC[C@H](Cc2ccccc2)N(C[C@@H]2CCCN2C[C@H](Cc2ccc(O)cc2)N2C[C@H](Cc3ccccc3)N(CC3CCCCCC3)C(=O)C2=O)C1=O | x | -13.8 | 11.5 | -18.0 | x | x | x | x
Cc1ccccc1C(=O)NC(=S)Nc1ccccc1N1CCCC1 | -35.2 | 11.6 | -0.5 | -28.9 | -14.6 | -12.8 | x | x
COc1ccc(NC(=O)CN2C(=O)COc3ccc(S(=O)(=O)N4CCCCCC4)cc32)cc1 | 1.8 | -1.1 | 9.0 | 13.0 | 9.0 | -0.7 | x | x
CCC1CCCCN1C(=O)c1cc(COc2ccc(-n3cncn3)cc2)on1 (stereo not given) | -2.7 | -6.3 | 6.3 | -17.9 | -9.0 | 10.4 | x | x
CCc1ccccc1NC(=O)CN(C)C(=O)Cn1cnc2ccc(Cl)cc2c1=O | -26.5 | -7.9 | -19.9 | 3.7 | 10.2 | 15.7 | x | x
CCCc1cc(C(=O)Nc2ccc(C(=O)c3ccccc3)cc2)n(C)n1 | 5.9 | 26.8 | 33.6 | 10.6 | 12.4 | -9.1 | x | x
C[C@H](CO)N1C[C@H](C)[C@H](CN(C)C(=O)Nc2cccc(Oc3ccccn3)c2)OCc2cnnn2CCCC1=O | 7.4 | 6.4 | -12.2 | 13.1 | 0.6 | 2.2 | x | x
N#CC1=C(N)N2C(=C(C#N)C1c1ccc(Br)cc1)Nc1ccccc12 (stereo not given) | x | x | x | x | x | x | x | x | Mdm2-MdmX confirm=101.2*
Cc1cccc(-n2ncc3c(N4CCCc5ccccc54)ncnc32)c1 | 8.1 | -10.2 | -0.6 | -289.7 | -253.7 | -28.3 | x | x
CCN(CC)S(=O)(=O)c1ccc(N/N=C/c2ccc(O)cc2O)nc1 | -0.9 | -1.4 | 25.4 | 2.0 | 41.6 | 4.0 | x | x | Mdm2-MdmX confirm=86.7*
O=[N+]([O-])c1c(Nc2cccc(O)c2)cc(Cl)c2nonc12 | 91.3* | 64.3* | 88.2* | 89.7* | 102.8* | -91.6* | 95.3* | 105.1* | Mdm2-MdmX confirm=103.7*
Cc1ccc(C)c(-c2nc3cc(N)ccc3o2)c1 | -29.5 | 66.6* | x | 64.9* | -167.2 | 13.3 | 70.3* | 28.5
Cn1nnnc1Sc1c(Cl)cccc1[N+](=O)[O-] | 18.1 | 2.5 | 6.4 | 17.2 | -2.4 | 9.3 | x | x
O=C(C#Cc1ccccc1)c1cccc([N+](=O)[O-])c1 | 58.9* | 47.5 | 17.1 | 46.1* | 106.1* | -17.2 | 11.4 | 86.5*
NS(=O)(=O)c1ccc(NC(=O)CCC(=O)c2ccc(Cl)s2)cc1 | -12.8 | 11.8 | -0.1 | 5.6 | -3.0 | -6.5 | x | x
CC(=O)c1ccc(N2CCN(C(=O)C3CCN(S(=O)(=O)c4cccs4)CC3)CC2)cc1 | -4.6 | -13.8 | 8.8 | 18.8 | 17.1 | 2.6 | x | x
CCN1CCN(c2ccc(S(=O)(=O)N3CCCCC3)cc2NC(=O)/C=C/c2ccc([N+](=O)[O-])cc2)CC1 | -25.9 | -5.0 | -13.9 | 87.0* | 76.0* | -20.2 | -16.6 | 100.8*
Cc1c([N+](=O)[O-])cnc(Sc2ccccc2)c1[N+](=O)[O-] | 51.8* | 84.2* | 63.5* | 49.8* | 44.1 | -29.2 | 48.0* | 83.9*
CC(C)c1cc(CN2C(C)COCC2C)cc(C(C)C)c1O (stereo not given) | 4.8 | 0.2 | 2.7 | -6.6 | 3.8 | -8.9 | x | x
CN1CCN(c2ccc([N+](=O)[O-])cc2NC(=O)c2cccs2)CC1 | -3.0 | -16.6 | -8.2 | 21.1 | 6.5 | -1.2 | x | x
SMILES | CF NFkB block | TWEAK-Fn14 inh | TROY signal inh | HIF-2a inh | Peg3 prom inh | KKLEB cytotox | HIF-2a conf | HIF-1a counter | others
CCOc1ccc(/C=C/[N+](=O)[O-])c2ccccc12 | 7.1 | -12.3 | -18.7 | 88.8* | 99.0* | -23.3 | 39.2 | 105.0*
O=C(Nc1ccc(Cl)cc1)/C(=C/c1cccc(O)c1)c1nc2ccccc2s1 | 90.0* | 104.4* | 82.7* | 90.6* | 101.1* | -90.8* | 94.7* | 106.0* | Mdm2-MdmX confirm=102.5*
C=C1C(=O)[C@]23C[C@H]1CC[C@H]2[C@]1(C)[C@@H](OC(C)=O)CC[C@@](C)(C(=O)OC)[C@H]1C[C@@H]3OC(C)=O | 94.8* | 84.5* | 23.6 | 97.4* | 98.7* | -97.2* | 98.0* | 106.7*
CC(C)[C@H](NS(=O)(=O)c1ccccc1)C(=O)OCC(=O)N1N=C(c2ccc(Cl)cc2)CC1c1ccco1 (stereo not given in full) | 19.8 | 55.6* | 39.5 | 50.4* | 5.4 | -0.6 | -3.2 | 89.5*
COc1ccc(C)cc1Nc1n[n+](C)c(-c2c3ccccc3cc3ccccc23)s1 | 5.1 | -22.5 | -8.0 | -24.8 | -6.4 | 1.6 | x | x
Cc1ccc(/C=N/Nc2cccc(C(=O)O)c2)s1 | -18.3 | -17.8 | -25.3 | 62.3* | 34.7 | 10.0 | 58.8* | -72.9
COc1ccc(NC(=O)COc2ccccc2Cc2ccccc2)cc1S(=O)(=O)N1CCOCC1 | 6.9 | 2.9 | 21.2 | -2.3 | 30.9 | -1.5 | x | x
O=C(NCc1ccco1)/C(=C/c1cccc(C(F)(F)F)c1)c1nc2ccccc2[nH]1 | 19.3 | -24.6 | -61.8 | 41.1* | 50.3* | -17.0 | 12.5 | 55.5*
C[C@H](CO)N1C[C@H](C)[C@@H](CN(C)C(=O)C2CCCCC2)OCc2cn(nn2)CCCC1=O | -17.2 | -4.4 | -12.0 | 14.0 | -1.7 | 7.6 | x | x
CCCC(=O)NC(c1ccccc1OC)c1ccc2cccnc2c1O (stereo not given) | 5.6 | 19.7 | 6.6 | 24.5 | 58.0* | -0.4 | x | x | Mdm2-MdmX confirm=87.0*
CC1=C(C(=O)N2CCOCC2)CC(CC(=O)NCCc2ccccn2)C(=O)N1CCCN1CCCC1=O (stereo not given) | x | -23.3 | 12.1 | 11.5 | x | x | x | x
Cc1c(Nc2cc(Cl)c3nonc3c2[N+](=O)[O-])c(=O)n(-c2ccccc2)n1C | 94.0* | 50.3* | 83.6* | 98.1* | 104.7* | -55.6* | 98.5* | 104.6* | Mdm2-MdmX confirm=103.2*
COc1cc2sc3ccc(C#Cc4ccc(N)cc4)cc3c(=O)c2cc1OC | 18.5 | -115.4 | -25.9 | -29.1 | 10.9 | -32.1 | x | x
CCOc1ccc(/C=N/N2C(=O)C(CC(=O)Nc3ccc(F)cc3F)SC2=NC)cc1OC (stereo not given) | 10.2 | -1.8 | 7.0 | 49.1* | 13.9 | 3.0 | -3.7 | -6.2
CCN(CC)S(=O)(=O)c1ccc(OC)c(NC(=O)OCc2ccccc2)c1 | 15.6 | 19.5 | -4.5 | 13.4 | 12.2 | -1.0 | x | x
COc1c(Br)cc(Br)cc1/C=N/NC(=O)c1ccncc1 | -8.6 | -1.2 | -5.3 | 8.8 | 17.5 | 7.0 | x | x

High-throughput results (PubChem BioAssay)
